Experimental data published in PubChem BioAssay AID2732 (Emory University Molecular Libraries Screening Center, 2010).
Among all 220,000 compounds or so, about 8,200 (3.7%) were called active.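 Rule for the calls: active = compounds that reduced the stress-induced luciferase reporter signal by more than about 70% of percent inhibition (limit read from the data); inactive = the rest.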 Only a selection was taken, and actives are over-represented in it overall.

Assay: inhibitors of CHOP promoter induction, primary screen, cell-based, unfolded protein response, luciferase reporter (AID 2732);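 note: 0% = tunicamycin plus vehicle and 100% = wells without tunicamycin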
Details: CHO-K1 CHOP-promoter luciferase, tunicamycin-induced, 15-18 h; at 10 µM; active compounds read high

inhibition, active:
O=C1NC(=Nc2ccc(Cl)cc2)SC1Cc1cccc(Cl)c1Cl (stereo unspecified) 94.3%, C=C(C)COc1ccc(-c2n[nH]c(C)c2-c2ccccc2OC)c(O)c1 105%, O=C(c1cccc2ccccc12)N1CCN(c2ccccc2F)CC1 91.4%, CC(=O)Nc1ccc(S(=O)(=O)N2CCN(CCCOc3cc(C)ccc3C)CC2)cc1 71.1%, C1=C(CCNc2ncnc3c2cnn3-c2ccccc2)CCCC1 88%, CC1CCN(C(=O)c2ccc(CSc3ccc(Cl)cc3)cc2)CC1 80.3%, Cc1ccc(SCCC(=O)OCC(=O)Nc2ncc(Cl)cc2Cl)cc1 82%, Cc1cc(N2CCOCC2)nc2ccc(NC(=S)N3CCN(Cc4ccccc4)CC3)cc12 80.6%, COCCn1nnnc1C(c1ccccc1Cl)N1CCN(c2ccccc2OC)CC1 (stereo unspecified) 81.6%, Cn1nc(C(F)(F)F)c(C(=O)Nc2cccc(C(F)(F)F)c2)c1SCc1ccc(Cl)cc1 80.9%, C=C(C)COc1ccc(-c2n[nH]c(C)c2-c2ccccc2)c(O)c1 112%, CCOC(=O)c1sc(-c2cccc([N+](=O)[O-])c2)cc1N 75.2%, CNC(=O)c1nnc(Cc2ccc(Cl)cc2)o1 84.2%, CCCCCC(=O)Nc1ccc(C(=O)N/N=C/c2ccc([N+](=O)[O-])cc2)cc1 73.8%

inhibition, inactive:
Cc1cc(N2CCN(c3ccccc3)CC2)nc(N2CCOCC2)n1 12%, CCCCCCn1c(SCC(=O)c2ccccc2)nc2c1c(=O)[nH]c(=O)n2C -4.27%, O=C(COc1ccc(Cl)cc1)N1CCN(S(=O)(=O)c2ccc(Cl)cc2)CC1 42.3%, CC(C)(C)n1nnnc1C(c1ccc(F)cc1)N1CCN(Cc2ccc3c(c2)OCO3)CC1 (stereo unspecified) 16.3%, CCN(CC)S(=O)(=O)c1ccc2nc(CSc3nnnn3-c3ccc(O)cc3)[nH]c2c1 29.3%, COC(=O)c1noc(C)c1-c1ccnn1C(=O)c1ccc(Cl)cc1 -0.96%, Cc1nc(/N=C(\N)NC(=O)NC2CCCCC2)nc2ccccc12 33.5%, CCOC(=O)Cn1c(N)c(C(=O)OC)sc1=S 25.2%, CCOC(=O)c1c(-c2cccc(N)c2)cn2ccccc12 20%, CCCCCCCC(=O)OC(CN1CCCCCC1)CN1CCCC1=O (stereo unspecified) 4.3%, CCc1nnc(NC(=O)c2cccc(S(=O)(=O)N(C)c3ccc(OC)cc3)c2)s1 28.5%, Cc1c(C(=O)N/N=C/c2ccccc2)[nH]c2c([N+](=O)[O-])cccc12 20%, Cc1c(CCC(=O)O)c(=O)oc2cc3occ(-c4ccccc4)c3cc12 37.1%, O=C(Nc1cccc(C(F)(F)F)c1)c1cnccn1 -10.5%, CCOc1ccccc1C1C(C(=O)OC)=CN(C)C=C1C(=O)OC 2.4%, O=C(NCc1cccnc1)Nc1cccc(NC(=O)NCc2cccnc2)c1F 7.4%, CC(C)(C)c1cc(P(=O)(c2ccccc2)c2ccccc2)ccc1O 9.08%, O=C1c2cccc3cc(Br)cc(c23)C(=O)N1Nc1ccccc1 63.7%, CC(C)c1ccc(NC(=S)NC2CC3C=CC2C3)cc1 (stereo unspecified) 51.2%, C=CC(COCc1ccccc1)N(Cc1ccccc1)S(=O)(=O)c1ccccc1Br (stereo unspecified) 13.4%, Cc1cccc(C(=O)NNC(=O)c2cccc([N+](=O)[O-])c2)c1 3.14%, COC(=O)[C@H](CC(C)C)NC(=O)N1CCCCC1C (stereo partly specified) 16.1%, CC1=C/C(=N\S(=O)(=O)c2ccccc2)C(C(C)C)=CC1=O 49.7%, COc1ccc(Nc2cc(=O)n(-c3ccccc3)c3c2c(=O)n(C)c(=O)n3C)cc1 7.22%, O=C(CSc1nnc(Nc2ccccc2)s1)Nc1cccnc1Cl -4.1%, O=C1CCC(=O)N1c1ccc(NCCc2ccccc2F)c([N+](=O)[O-])c1 20%, Cc1ccccc1NC(=O)Cc1nnc(SCC(=O)N2CCN(c3ccccc3)CC2)n1C 26.1%, COc1ccc(OC)c(/C=N/NC(=O)CSc2nnc(C)n2-c2ccccc2)c1 -5.53%, CCc1ccc(NC(=O)N[C@H](C(=O)O)C(C)CC)cc1 (stereo partly specified) -4.67%, Cn1c2ccccc2c(=O)c2c(=O)n(Cc3ccco3)c(COc3ccccc3)nc21 -34.3%, CN(C)S(=O)(=O)c1ccc(NC(=O)COC(=O)Cn2[nH]c(=O)c3ccccc3c2=O)cc1 0.58%, CS/C(=C\C(=O)c1ccco1)Nc1ccccc1Cl 1.24%, CCOc1ccc(N2CC(C(=O)N/N=C/c3sccc3C)CC2=O)cc1 (stereo unspecified) 17.4%, COc1cccc(NS(=O)(=O)c2ccc3[nH]cc(C(=O)NCCCOC(C)C)c(=O)c3c2)c1 -0.02%, CN(C)C(=S)Nc1ccc(Br)cc1Cl -7.26%, COc1ccc2[nH]c(=S)cc(C)c2c1 -0.1%, CCc1cccc(CC)c1NC(=S)Nc1ccc2cn[nH]c2c1 22.1%, Cn1cccc1/C=N/NC(=O)CNc1cccc2ccccc12 10.8%, CCOC(=O)NNc1cc(C(F)(F)F)ccn1 -10.6%, C/C(=N/NC(=O)CN1CCN(S(=O)(=O)c2ccc(Br)cc2)CC1)c1ccncc1 10.9%, O=c1[nH]c2ccccc2n2c(-c3ccccc3)nnc12 10.4%, O=C(O)/C=C/c1ccc2c(c1)OCCO2 -23.6%, CCCCCCCCCCCCN1C(=O)CSC1c1cccnc1 (stereo unspecified) 28.5%, C/C(=N\N)c1c(-c2ccccc2)c2cc(Br)ccc2[nH]c1=O -1.78%, COc1ccc(N=C(C)c2sc3ccccc3c2O)cc1 1.74%, O=C(CN1CCN(C2CCCCC2)CC1)Nc1ccccc1N1CCCCC1 59.2%, O=C(O)CCC(=O)Nc1nc2ccc([N+](=O)[O-])cc2s1 -7.8%
